Assay results taken from PubChem BioAssay AID2551 (National Center for Advancing Translational Sciences (NCATS), 2010).
Several values for one entry are separate records, joined by “and”; a condition that tells them apart may be missing. Identical values can stand only once. Screen size: about 310,000 compounds; about 17,000 (5.5%) were called active. Another 11% or so got no clear call; they are omitted. The sample holds actives, similar compounds and a random draw of the others, so the mix is not that of the screen. Calls come from the whole dose curve; as a rule, active = well fitted inhibition curve with a large enough effect; inconclusive = small, poorly fitted or top-dose-only effect, or effect the other way; inactive = no such curve, though single readings can be large or run the other way. A structure can be active in one record and inactive in another.

Biological target: Nuclear receptor ROR-gamma (Mus musculus) (UniProt P51450)
Sequence (P51450 whole entry, looked up): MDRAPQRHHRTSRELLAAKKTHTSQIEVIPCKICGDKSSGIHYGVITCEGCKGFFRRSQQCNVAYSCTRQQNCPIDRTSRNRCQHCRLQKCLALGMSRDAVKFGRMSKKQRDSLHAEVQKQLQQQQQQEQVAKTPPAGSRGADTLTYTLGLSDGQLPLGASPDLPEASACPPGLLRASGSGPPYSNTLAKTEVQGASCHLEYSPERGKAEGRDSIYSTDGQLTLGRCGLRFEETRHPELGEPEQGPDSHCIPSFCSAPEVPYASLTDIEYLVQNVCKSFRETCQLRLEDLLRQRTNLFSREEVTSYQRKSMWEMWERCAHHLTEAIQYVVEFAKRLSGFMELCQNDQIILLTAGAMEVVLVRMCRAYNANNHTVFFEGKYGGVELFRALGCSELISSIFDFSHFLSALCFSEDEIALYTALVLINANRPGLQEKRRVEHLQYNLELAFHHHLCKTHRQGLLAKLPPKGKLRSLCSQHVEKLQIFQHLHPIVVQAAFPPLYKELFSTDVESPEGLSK
Experiment: qHTS for inhibitors of ROR gamma transcriptional activity; note: nearly all actives have a fitted effect of over 60% in size
Settings: Drosophila S2 Gal4-RORgamma UAS-luciferase reporter, 20 h; series mostly up to 53.6 µM; activity change, negative = inhibition: at the top concentration
Outline: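 Read-out: Photinus luciferase luminescence; inhibitors lower reporter signal. Insect Schneider cells with Gal4-ROR gamma fusion under metallothionein promoter, UAS reporter; 700 uM final copper sulfate induction, 20 hr, ambient temperature.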
% is set by controls: 0 for no effect and ±100 for the full control effect; potency is the fitted concentration of half-maximal effect.

Row | Structure (SMILES) | activity change, negative = inhibition | Potency
1 | Cc1ccccc1OCC(=O)Nc1nnc(S(=O)(=O)N2CCCC2)s1 | 14.6% (inactive) | –
2 | Cc1ccc(NC(=S)NC2CCCC2)cc1 | – | 3.55 µM (active)
3 | CCc1ccccc1N1CN(Cc2ccco2)CNC1=S | – | 4.47 µM (active)
4 | Cn1nccc1C(=O)NC1CCCc2c1cnn2-c1ccc(F)cc1F (stereo not given) | -27% (inactive) | –
5 | CCS(=O)(=O)N1CCC(N2CCN(c3ccccc3)CC2)CC1 | 5.83% (inactive) | –
6 | CCCOc1ccc(Cc2c(O)nc(N)[nH]c2=O)cc1C | 1.22% (inactive) | –
7 | CC(C)c1nnc(NC(=O)COC(=O)/C=C/c2ccc([N+](=O)[O-])cc2)s1 | 2.42% (inactive) | –
8 | COc1ccc(NS(=O)(=O)c2ccc(NC(C)=O)cc2)cc1OC | 35.4% [at 0.365 µM] (inactive) | –
9 | Cc1ccc(/C=C2\SC(=S)N(CCC(=O)Nc3ccc(O)cc3)C2=O)cc1 | -15.4% (inactive) | –
10 | Cc1ccc2cc(C)c(N3CCN(c4ccc(F)cc4)CC3)nc2c1 | 25.8% (inactive) | –
11 | C/C(=N\NC(=O)CCn1nc(C)cc1C)C(C)(C)C | – | 11.2 µM (active)
12 | CC(C)OCCCNC(=O)c1cc(Sc2ccc(F)cc2)nc2ccccc12 | -7.09% (inactive) | –
13 | NC(=O)Cc1nc2scc(-c3ccc(Cl)cc3)c2c(=O)[nH]1 | 29.3% (inactive) | –
14 | CCOc1ccc(C(=O)NC(=S)Nc2ccc(N3CCOCC3)c(Cl)c2)cc1[N+](=O)[O-] | – | 3.16 µM (active)
15 | CN(CC(=O)Nc1ccc(Cl)cc1)C(=O)CNC(=O)c1ccc2ccccc2c1 | 30.7% (inactive) | –
16 | CCOc1ccc(C(C(=O)NCCOC)N(CCOC)C(=O)CCC(=O)Nc2ccccn2)cc1 (stereo not given) | -2.5% (inactive) | –
17 | COc1ccc(NC(=O)CSc2nc(SC)ns2)c(OC)c1 | 14.7% (inactive) | –
18 | COCCNC(=S)N(Cc1cccnc1)Cc1ccc(OC)c(OC)c1 | -17.6% (inactive) | –
19 | COc1cc(NS(=O)(=O)c2ccc(NC(C)=O)cc2)cc(OC)c1 | 0% (inactive) | –
20 | O=C(/C=C/c1ccc(Cl)cc1Cl)c1cccnc1 | – | 2.82 µM (active)
21 | Cc1ccc(C(=O)NC(=S)Nc2ccc(N3CCOCC3)cc2)cc1 | – | 6.31 µM (active)
22 | Cc1nc(-c2ccc(Cl)cc2)sc1C(=O)CBr | – | 5.01 µM (active)

Row | Structure (SMILES) | activity change, negative = inhibition | Potency
23 | Cc1[nH]c(C)c(S(=O)(=O)N2CCC(C)CC2)c1C(=O)N1CCCC1 | -11.5% (inactive) | –
24 | COc1ccc(NC(=S)SC)cc1OC | – | 20 µM (active)
25 | Cc1ccc(S(=O)(=O)N(CC(O)CN2C(=O)NC(C)(C)C2=O)c2cccc([N+](=O)[O-])c2)cc1 (stereo not given) | 0.382% (inactive) | –
26 | Cc1ccc2cc(/C=N/Nc3ccc(C(=O)O)cc3)c(Cl)nc2c1 | -43.4% (inactive) | –
27 | Cn1c(=O)c2c(nc(NCc3ccccc3)n2CC(N)=O)n(C)c1=O | 13.7% (inactive) | –
28 | O=C(CCCOc1ccc(Cl)cc1Cl)NNC(=O)C1CCC1 | 8.12% (inactive) | –
29 | NC(=O)c1c(NC(=O)CSc2nc(N)cc(=O)[nH]2)sc2c1CCCC2 | 11.5% (inactive) | –
30 | CCOc1ccc(C(=O)Nc2ccc(CN3CCOCC3)cc2)cc1Cl | 9.74% (inactive) | –
31 | Cn1nccc1NC(=O)Nc1ccc(OC(F)(F)F)cc1 | 15.9% (inactive) | –
32 | CCOC(=O)c1cc2ccccc2n1CC(=O)c1ccccc1 | 0.755% (inactive) | –
33 | COc1cc(NC(=O)CN2C(=O)NC(C)(c3ccc(OC(F)F)cc3)C2=O)cc(OC)c1OC (stereo not given) | 44% (inactive) | –
34 | CCOc1cc(/C=C(/C#N)c2ccc(Cl)cc2)cc(Cl)c1OCC(=O)O | – | 0.891 µM (active)
35 | COCn1c(COc2ccccc2)nc2ccccc21 | -18.9% (inactive) | –
36 | Cc1cccc(NC(=S)N2CCC(c3nc4ccccc4s3)CC2)c1 | – | 12.6 µM (active)
37 | Nc1nc(C23CC4CC(CC(C4)C2)C3)cs1 | -0.833% (inactive) | –
38 | O=C(CNC(=O)C1COc2ccccc2O1)N/N=C/c1cc(Br)c(O)c(Br)c1 (stereo not given) | 1.65% (inactive) | –
39 | COc1ccc(NC(=O)c2nc(-n3nc(C)cc3C)ccc2Cl)cc1Cl | 3.42% (inactive) | –
40 | O=C(CN(C(=O)c1csnn1)c1ccc(Br)cc1)NC1CCCC1 | -23.7% (inactive) | –
41 | COc1ccccc1OCC(O)CN1CCOCC1 (stereo not given) | 6% (inactive) | –
42 | CCN(CC)CCCNC(=O)c1c(O)c2cc(F)cc3c2n(c1=O)C(C)CC3 (stereo not given) | -23% (inactive) | –
43 | CC(=O)N1c2ccc(S(=O)(=O)N3CCC(C(=O)N4CCN(c5ccccc5)CC4)CC3)cc2CC1C (stereo not given) | 17.1% (inactive) | –
44 | CC(C)(c1ccccc1)c1ccc(OCCN2CCCC2)cc1 | -9.7% (inactive) | –

Row | Structure (SMILES) | activity change, negative = inhibition | Potency
45 | COc1ccc(OCC(=O)NCCS(=O)(=O)N2CCN(c3ccc(F)cc3)CC2)cc1 | 2.8% (inactive) | –
46 | CC1=NN(C(=O)CCCc2ccccc2)C(O)(C(F)(F)F)C1 (stereo not given) | – | 4.47 µM (active)
47 | COC(=O)Cc1ccc(OCC(=O)Nc2ccc(OC(F)(F)F)cc2)cc1 | 26.2% (inactive) | –
48 | O=C(NCCS(=O)(=O)N1CCN(c2ccccc2F)CC1)c1ccc(Br)o1 | 14.8% (inactive) | –
49 | O=C(COc1ccc2ccc(=O)oc2c1)NCC(O)c1ccccc1 (stereo not given) | 0.846% (inactive) | –
50 | O=C(CN1C(=O)CSC1=O)N1CCCC(Nc2ccc(F)cc2)C1 (stereo not given) | 18% (inactive) | –
51 | COc1cc(NC(=S)N2CCCC(C)C2)c(OC)cc1Cl (stereo not given) | – | 12.6 µM (active)
52 | O=C(COc1ccc([N+](=O)[O-])cc1)Nc1ccc(N2CCCC2)cc1 | -9.99% (inactive) | –
53 | COc1ccc(Cn2c(=S)[nH]c3cc(C(=O)NCCCN4CCOCC4)ccc3c2=O)cc1 | -17.8% (inactive) | –
54 | COc1ccc(CNC(=O)CSc2n[nH]c(N)n2)cc1OC | -19.3% (inactive) | –
55 | CC(=O)N1c2ccc(S(=O)(=O)N3CCC(C(=O)NC4CCCC(C)C4C)CC3)cc2CC1C (stereo not given) | -1.35% (inactive) | –
56 | O=C(Nc1nc2ccc([N+](=O)[O-])cc2s1)c1ccncc1 | 13% (inactive) | –
57 | CCn1c(C)c(C)c2cc(C(=O)N3CCN(c4cccc(C)c4C)CC3)ccc21 | 2.35% (inactive) | –
58 | Cc1cc(Cl)ccc1OCCCC(=O)NCc1ccccn1 | 16.2% (inactive) | –
59 | COC(=O)Nc1nc2ccc(Sc3ccccc3)cc2[nH]1 | – | inactive and 6.31 µM (active)
60 | COc1ccc(C(C(=O)NC2CCCCC2)N(C(=O)c2snc(C(N)=O)c2N)c2ccccc2OC)cc1 (stereo not given) | – | inactive
61 | COc1cc(OC)c(NC(=O)C2CCCN2C(=O)OCc2ccccc2)cc1Cl (stereo not given) | -3.37% (inactive) | –
62 | Cn1c(Nc2cccc(Cl)c2)nc2ccccc21 | -6.74% [at 1.91 µM] (inactive) | –
63 | Cc1ccc(-n2c(-c3ccc(Cl)cc3)n[nH]c2=S)cc1 | – | 3.16 µM (active)
64 | CC(C)(C)c1ccc(SCCc2ccncc2)cc1 | -15.8% (inactive) | –
65 | COc1ccc(Nc2ncnc3sc(C)cc23)cc1 | 2.51% (inactive) | –
66 | CC(=O)c1nn(-c2cccc(C(F)(F)F)c2)c(=O)[nH]c1=O | -2.9% (inactive) | –

Row | Structure (SMILES) | activity change, negative = inhibition | Potency
67 | O=C(O)c1ccccc1C(=O)Nc1nc(-c2ccccc2)cs1 | 20.5% (inactive) | –
68 | CCC(=O)Nc1ccc(-c2ccc(N3CCCCC3)nn2)cc1 | – | 4.47 µM (active)
69 | CN(NS(=O)(=O)c1cccs1)c1ncc(C(F)(F)F)cc1Cl | – | 5.62 µM (active)
70 | COc1ccc(N2CCC(CNC(=S)Nc3c(C)cccc3C)C2)cc1 (stereo not given) | – | 0.891 µM (active)
71 | CC(C)c1ccc(NC(=S)NC2CC3C=CC2C3)cc1 (stereo not given) | – | 3.55 µM (active)
72 | CC(=O)c1ccc2c(ccc3ccccc32)c1 | -30.5% (inactive) | –
73 | CCCNC(=O)CCc1c(C)nc2c(c(C)nn2-c2ccccc2)c1C | 2.6% (inactive) | –
74 | COc1cccc(-n2cc(C(=O)O)c3ccccc3c2=O)c1 | -16.1% (inactive) | –
75 | Cc1cc(=O)n2nc(N3CCCC(C(=O)NCc4cccc(Cl)c4)C3)sc2n1 (stereo not given) | -0.13% (inactive) | –
76 | CCOC(=O)CN/C=C(\C#N)c1ccc(F)cc1 | 4.9% (inactive) | –
77 | NC(N)=N/N=C/c1ccc(Cl)c([N+](=O)[O-])c1 | 2.73% (inactive) | –
78 | O=S(=O)(NC1CCCC1)c1ccc(-n2cnnn2)cc1 | -26.9% (inactive) | –
79 | CCCCNC(=S)N/N=C1\CCCCc2ccccc21 | – | 2 µM (active)
80 | Cc1nn(-c2ccccc2)c(Cl)c1/C=N/NC(=O)c1nn(C)cc1[N+](=O)[O-] | 21.6% (inactive) | –
81 | COc1ccc(/C=C/C(=O)NC(=S)N2CCCC(C(N)=O)C2)cc1 (stereo not given) | -29.3% (inactive) | –
82 | O=C(Cc1c[nH]c2ccccc12)N/N=C/c1cccc(F)c1 | 48.8% (inactive) | –
83 | N#Cc1cc([N+](=O)[O-])ccc1Oc1cccc(/C=N/NC(=O)c2ccc(Cl)cc2)c1 | 3.47% (inactive) | –
84 | O=C(CCN1CCN(C/C=C/c2ccccc2)CC1)Nc1ccccc1Cl | -1.61% (inactive) | –
85 | CN(C)c1ccc(/C=C2\NC(=S)N(Cc3ccccc3)C2=O)cc1 | – | 5.01 µM (active)
86 | O=S(=O)(c1cc(Cl)ccc1Cl)N1CCN(Cc2ccco2)CC1 | 19.3% (inactive) | –
87 | Cc1ccc(C(=O)NC(=S)NCc2cccnc2)cc1 | -1.51% (inactive) | –
88 | COC(=O)c1ccc2c(C(C)(C)O)c(C(C)(C)O)[nH]c2c1 | 44.3% (inactive) | –

Row | Structure (SMILES) | activity change, negative = inhibition | Potency
89 | Cc1cccc(C(=O)NNC(=O)CSc2nnc(C(C)C)n2C)c1 | -19.4% (inactive) | –
90 | COc1ccc2[nH]c(=O)c(C3c4cc(OC)c(OC)cc4CCN3C(=O)c3ccco3)cc2c1 (stereo not given) | -0.908% (inactive) | –
91 | Cc1cc2nc(C(F)(F)F)cc(-c3cccs3)n2n1 | -17.8% (inactive) | –
92 | Oc1ccc(CN2CCN(c3ncccn3)CC2)cc1 | -16.9% (inactive) | –
93 | CCn1c(=S)[nH]c2sc3c(c2c1=O)CCCCC3 | – | 0.447 µM (active)
94 | CC1C(=O)Nc2ccc(S(=O)(=O)N3CCN(c4ccccc4F)CC3)cc2NC1=O (stereo not given) | 31.3% (inactive) | –
95 | COc1ccccc1-n1nnnc1S(=O)(=O)Cc1ccc(Cl)cc1 | – | 11.2 µM (active)
96 | Cc1cccc(-n2cc(CN3CCN(C(=O)c4ncn[nH]4)CC3)c(-c3cccc(F)c3)n2)c1 | 0.467% (inactive) | –
97 | COc1cccc(N(CC(=O)NC2CCCC2)C(=O)CCCC(=O)Nc2ccccn2)c1 | 5.39% (inactive) | –
98 | CNC(=S)N1CCN(c2ccccn2)CC1 | -8.67% (inactive) | –
99 | O=S(=O)(ON(c1ccccc1)S(=O)(=O)c1ccccc1)c1ccccc1 | 26.8% (inactive) | –
100 | Cn1nc(-c2ccccc2)c2cc([N+](=O)[O-])ccc21 | -15.4% (inactive) | –
101 | CC(C)C[C@H]1CN=C(Nc2ccccc2)N1CC1CCCCC1 | -2% (inactive) | –
102 | COc1ccc(C=Nc2cccc3ncccc23)cc1 | -11% (inactive) | –
103 | O=c1[nH]c(NCCO)nnc1Cc1ccc(Cl)cc1 | -12.4% (inactive) | –
104 | CCCCCOC(=O)NCCOC(=O)Nc1ccc(C(=O)OCC)cc1 | 30.1% (inactive) | –
105 | O=C(CN1CCN(c2ccc(O)cc2)CC1)Nc1ccc(-c2ccccc2)cc1 | -1.13% (inactive) | –
106 | CCCC[C@H]1COCCS(=O)(=O)N1Cc1cccc(Cl)c1 | 2.35% (inactive) | –
107 | Cc1ccc(N2CCN(C(=O)c3cccs3)CC2)c(C)c1 | -16.4% (inactive) | –
108 | O=C(NCC1COc2ccccc2O1)C1(c2ccccc2)CCCC1 (stereo not given) | 27.7% (inactive) | –
109 | c1ccc2sc(NN=C3CCCC3)nc2c1 | – | 7.94 µM (active)
110 | CN(CCOc1ccccc1)Cc1nc2cc(Cl)ccc2c(=O)[nH]1 | – | 4.47 µM (active)
